Measured values reported in PubChem BioAssay.

The compounds below were run on PRMT1 (protein arginine N-methyltransferase 1) (assay: PRMT1 binders on small-molecule microarrays, primary screen, biochemical, small-molecule microarray, 635 nm fluorescence (AID 1088)). Conditions: small-molecule microarray binding, higher = more signal.

Going from CCCCCCc1nc(CCCc2cc3c(c(CCCCCC)n2)[Si](C(C)C)(C(C)C)OC3)cc2c1[Si](C(C)C)(C(C)C)OC2 to CCCCCN1CC=CC23O[C@@H]4/C=C\CCC(C)OC(=O)C4[C@H]2C(=O)N(CCCCCO)[C@@H]3C1=O (stereo not given in full), the composite z-score rises from -0.41 to -0.103.

Compared with COc1cccc(C(=O)O[C@H]2CC[C@]3(C)C4=C(CCC3C2(C)C)[C@]2(C)CC[C@H]([C@H](C)CCCC(C)C)[C@@]2(C)CC4)c1 (stereo not given in full), C=C(C(=O)CC[C@H](OC(C)=O)c1ccc(OCCO)cc1)C(C)C is higher in composite z-score: -0.0398 for the first, 1.19 for the second.

Going from O=C1N(CCS(=O)(=O)c2ccccc2)Cc2ccccc2C[C@]12N=C(c1ccc(OCCCO)cc1)O[C@@H]2c1ccccc1 to O=C(NCc1ccccc1)[C@]1(CCS(=O)(=O)c2ccccc2)N=C(c2ccc(OCCCO)cc2)O[C@@H]1c1ccccc1, the composite z-score rises from 1.54 to 1.57.

Going from O=C1C2C=CC(C(O)c3cccs3)N(Nc3ccccc3F)C2C(=O)N1c1ccccc1 (stereo not given) to CC(C)c1ccc(NN2C(C(O)c3cccc(O)c3)C=CC3C(=O)N(c4ccccc4)C(=O)C32)cc1 (stereo not given), the composite z-score rises from -0.441 to 1.46.

First: COc1ccc(NN2C(C(O)c3ccc(OC)c(OCc4ccccc4)c3)C=CC3C(=O)N(C4CCCCC4)C(=O)C32)cc1 (stereo not given)
Second: CCOc1cc(C(O)C2C=CC3C(=O)N(c4ccccc4)C(=O)C3N2Nc2ccc([N+](=O)[O-])cc2)ccc1O (stereo not given)
The composite z-score of the first is higher: 1.3 for the first, 1.07 for the second.

Going from COCCOC(=O)N1C(=O)[C@@]2(c3cc(C#CCNC(N)=O)ccc31)[C@H](C(=O)N1CCN(c3ncccn3)CC1)[C@H]1C(=O)O[C@H](c3ccccc3)[C@H](c3ccccc3)N1[C@@H]2c1ccccc1OCCO to COCCOC(=O)N1C(=O)[C@@]2(c3cc(C#CCC(C(=O)OC)C(=O)OC)ccc31)[C@H](c1ccccc1OCCO)N1[C@H](c3ccccc3)[C@H](c3ccccc3)OC(=O)[C@H]1[C@@H]2C(=O)N1CCc2cc(OC)c(OC)cc2C1, the composite z-score rises from 1.47 to 1.56.

Compared with C=CC[C@]1(C(=O)N2CCOCC2)N=C(c2ccc(OCCCO)cc2)O[C@H]1c1ccccc1, [N-]=[N+]=Nc1ccccc1[C@@H]1OC(c2ccc(OCCCO)cc2)=N[C@]1(CCS(=O)(=O)c1ccccc1)C(=O)N1CCOCC1 is higher in composite z-score: 0.74 for the first, 1.55 for the second.

Compared with CCOC(=O)C1=CC[C@@H](c2ccccc2)N(S(=O)(=O)c2ccc(C)cc2)[C@H]1C(=O)OCC, CC(C)N1C(=O)c2ccccc2[C@@H](C(=O)NCCCN(C)C)[C@@H]1c1ccc(CO)cc1 is lower in composite z-score: 0.334 for the first, -0.468 for the second.

Compared with CC=CC(O)C1C=CC2C(=O)N(c3ccccc3)C(=O)C2N1Nc1ccc(C(C)C)cc1 (stereo not given), CC(C)C(O)C1C=CC2C(=O)N(c3ccccc3)C(=O)C2N1Nc1ccc(C#N)cc1 (stereo not given) is lower in composite z-score: 1.53 for the first, 1.04 for the second.

Going from O=C1OCCC=C[C@H]2OC34C=CCN(c5ccc6ccccc6c5)C(=O)[C@H]3N(CCCCCO)C(=O)[C@@H]4C12 (stereo not given in full) to Cc1ccccc1C(O)C1C=CC2C(=O)N(C)C(=O)C2N1Nc1ccccc1 (stereo not given), the composite z-score rises from 0.737 to 1.25.

Going from CCOC(=O)C[C@H]1[C@H](OC(=O)c2ccc(C(=O)c3ccccc3)cc2)[C@@H](NC(=O)C2CCCCC2)c2cc(OCCCO)ccc2N1C(=O)c1ccccc1 to NC(=O)NCC#Cc1ccc2c(c1)[C@]1(C(=O)N2)[C@H](C(=O)N2CCCCCCC2)[C@H]2C(=O)O[C@H](c3ccccc3)[C@H](c3ccccc3)N2[C@@H]1c1ccc(OCCO)cc1, the composite z-score falls from 1.55 to 1.43.

Going from O=C1[C@]2(CO)C=C(Br)[C@@H](C[C@@H]2c2ccccc2)[C@@]12CO2 to O=C1c2ccccc2[C@@]2(Cc3ccccc3N(Cc3ccccc3)C2=O)[C@H](c2ccc(CO)cc2)N1C1CCCCC1, the composite z-score rises from -0.756 to 1.21.

Compared with O=C(CS)NCCCCCCNC(=O)[C@H]1C[C@H]2C(=O)N3CCC[C@H]3C(=O)N2[C@H]1c1cccc(OCCO)c1, COc1ccc(CCNC(=O)[C@@]2(c3ccc([N+](=O)[O-])cc3)CC(=O)N(CC34CC5CC(CC(C5)C3)C4)[C@@H]2c2ccc(CO)cc2)cc1 is lower in composite z-score: 1.5 for the first, 1.37 for the second.

Compared with COCC(=C=CC[C@H](O)c1ccc(OCCO)cc1)C[C@H](O)c1cc(Cl)cc(Cl)c1O, CN1CCC(CCCO)=CC1c1ccc(CN2CCCC2)cc1 (stereo not given) is lower in composite z-score: 1.55 for the first, 1.54 for the second.

Going from O=C1O[C@H](c2ccccc2)[C@H](c2ccccc2)N2[C@H]1[C@@H](C(=O)Nc1nc3ccccc3s1)[C@]1(C(=O)Nc3ccccc31)[C@H]2c1ccc(O)cc1 to C=C[C@@H](COC(C)=O)N(Cc1ccc([N+](=O)[O-])cc1)S(=O)(=O)c1ccc(Br)cc1, the composite z-score falls from 1.55 to 0.876.
